Source: PubChem
Shiga toxin inh: Shiga toxin inhibition | Vero cells, Shiga toxin protein synthesis inhibition reporter | inhibition, % at 38.7 µM | actives 9.2% (n = 290,000) | AID 2315; in the data active = inhibition mostly above about 28%, no sharp cut-off; inactive = mostly below about 43%
CHX counter: counter-screen for Shiga toxin inhibitors: cycloheximide protein synthesis inhibition | cell reporter, cycloheximide protein synthesis inhibition counterscreen | max response, % | actives 12% (n = 300,000) | AID 2314; in the data active = max response mostly above about 13%, no sharp cut-off; inactive = mostly below about 14%; also: read at 38.3 µM for the half of the compounds with a filed dose
FMDV inh: blocks foot and mouth disease virus; FMDV antiviral cell-based qHTS; Potency, µM (highest dose often 57.9 µM), hits mostly inhibitors; actives 1.2% (n = 410,000); calls by dose curve; tested in HEK293T cells; also: read-out not given here; nearly all actives have a fitted effect of over 45% in size
Sm TGR inh: blocks Schistosoma mansoni thioredoxin glutathione reductase. AID 485364. Potency, µM (doses to about 114 µM), hits mostly inhibitors. actives 3% (n = 360,000). purified TGR, DTNB reduction, TNB absorbance 405 nm; active = well fitted inhibition curve with a large enough effect; inconclusive = small, poorly fitted or top-dose-only effect; inactive = no such curve, though single readings can be large or run the other way; also: nearly all actives have a fitted effect of over 60% in size
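Kinetic colorimetric format: TGR-catalysed, NADPH-driven DTNB reduction monitored via TNB absorbance. Enzyme dispensed at 20 nM; compound exposure 15 min at room temperature before reaction start.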
A number is an active result; . = inactive; ? = inconclusive; / = no result shown; + = active, no number; [ ] = another dose, or the depositor's remark. Shown are actives, neighbours in structure and some others; about 12% of the full set was active somewhere.

SMILES	Shiga toxin inh	CHX counter	FMDV inh	Sm TGR inh
O=C(Nc1nc2cc3c(cc2s1)OCCO3)c1cccs1	.	27	?	.
N#C/C(=C\c1cccs1)C(=O)Nc1ccccn1	.	36.1	.	.
COc1ccc2c(c1)OC/C(=C/c1cccs1)C2=O	73	44	.	.
Cc1ccc(NC(=O)C2CCCN2S(=O)(=O)c2cccc3nsnc23)cc1Cl (configuration not stated)	/	/	?	.
c1ccc(CCN=C2CCCc3c2[nH]c2ccccc32)cc1	.	.	.	56.2µM
O=c1cc(CSc2nnc(-c3cccs3)n2Cc2ccccc2)nc2sc3ccccc3n12	.	.	15.8µM	.
O=C(CS(=O)(=O)c1c[nH]c2ccccc12)Nc1ccc2c(c1)OCCO2	45	38	.	.
Cc1ccc(NC(=O)CSc2nccn2Cc2ccco2)cc1Cl	/	/	.	.
CC(C)(C)Nc1nc(Cl)nc(NC2CCCCC2)n1	.	.	.	.
Cc1ccc2c(C(=O)CN3CC(C)CC(C)C3)c(C)[nH]c2c1 (configuration not stated)	.	.	/	14µM
Cc1cccc(Cn2c(C)c(CNC3CCCCC3)c(C(=O)O)c2C)c1	/	/	.	.
O=C(COc1ccc(Br)cc1Cl)NC(=O)Nc1ccc2c(c1)OCCO2	63.3	35.8	.	.
COC(=O)c1ccc(Cl)cc1NC(=O)NC(C)c1c(-n2cccc2)sc(C)c1C (configuration not stated)	/	/	.	.
CCS(=O)(=O)N1N=C(c2ccc(NS(C)(=O)=O)cc2)CC1c1ccccc1 (configuration not stated)	.	.	.	.
O=C(CSc1nnc(-c2ccncc2)n1Cc1ccco1)OC1CCCCC1	.	.	?	40µM
O=C(c1ccco1)N1CCN(C2CC(=O)N(c3ccccc3)C2=O)CC1 (configuration not stated)	.	.	.	50.1µM
Cc1ccc2c(C(=O)CSc3ccccc3)c(C)[nH]c2c1	.	.	.	.
CC(=O)c1cn(CC(=O)NCc2ccco2)c2ccccc12	130	.	.	.
CCOC(=O)c1cnc(-n2nc(C)cc2C)nc1NCCO	.	.	.	.
COc1cc(OC)c(NS(=O)(=O)c2c(C(=O)N3CCCCCC3)c(C)n(C)c2C)cc1Cl	/	/	.	.
COc1ccc(C(=O)CCc2nc3ccccc3s2)cc1	41	50	.	.
Cc1ccc(Nc2nnc(-c3ccc(C)c(S(=O)(=O)N4CCN(C)CC4)c3)c3ccccc23)c(C)c1	/	/	.	.
Cc1nc2ccccc2c(=O)n1CCc1ccccc1	.	16	.	.
Cc1nonc1CN(C)C(=O)C1CC12CCN(C(=O)/C=C/c1cccc(Cl)c1)CC2 (configuration not stated)	/	/	.	/
O=c1c2[nH]c3ccccc3c2nc(SCc2cccc(F)c2)n1-c1ccccc1	/	/	.	.
SMILES	Shiga toxin inh	CHX counter	FMDV inh	Sm TGR inh
O=C1c2ccccc2-c2onc3ccc(NCc4ccco4)c1c23	.	13	?	11µM
COc1ccc(NC(=O)C2CCCN(c3nnc(C)c4c(C)n(-c5ccccc5)nc34)C2)cc1Cl (configuration not stated)	/	/	.	.
Cc1c(C(=O)Nc2ccccc2)sc2nc[nH]c(=O)c12	.	15	.	.
Cc1ccc2cc(NC(=O)c3ccccc3C)ccc2n1	81	34	.	.
O=C(Nc1cccc(-c2nc3ccccc3s2)c1)c1ccc2c(c1)OCO2	.	.	/	.
CCN(CC)CCCN1C(=O)C(O)=C(C(=O)c2ccco2)C1c1ccc(C)o1 (configuration not stated)	/	/	.	/
OC(COc1ccc(OCc2ccccc2)cc1)CN1CCOCC1 (configuration not stated)	.	19.6	/	.
Cc1ccccc1S(=O)(=O)Nc1nc2ccccc2nc1N1CCc2ccccc2C1	93.2	37.0	.	.
O=C1c2ccccc2C(=O)N1CCCC[C@]12Cc3ccccc3C(O1)c1c(c3ccccc3oc1=O)O2	.	.	/	.[22.9 µM]
O=C(O)CSc1nc2ccccc2o1	.	30	.	.
COc1ccc(OC)c(C(C)NC(=O)C23CC4CC(CC(C4)C2)C3)c1 (configuration not stated)	/	.	.	.
Cc1[nH]c2ccccc2c1/C=N/Nc1ccccn1	.	.	/	.
COc1cccc(CN2CCC(n3cc(C(=O)N4CCCCC4)nn3)CC2)c1OC	/	/	.	/
CC(C)(C)n1[nH]c2c3c(ccc2c1=O)C(=O)c1ccccc1C3=O	.	24	.	.
N#Cc1ccc(-c2cn3c(n2)SCC3)cc1	63.8	36.1	.	.
Oc1c(C(c2ccccc2)N2CCN(c3cccc(Cl)c3)CC2)sc2nc(-c3ccco3)nn12 (configuration not stated)	/	/	.	.
COC(=O)c1cccc(NC(=O)c2ccc(S(=O)(=O)N(C)c3ccccc3OC)cc2)c1	/	/	35µM	/
O=C(NCCn1cc(SCc2ccccc2F)c2ccccc21)c1cccs1	/	/	.	.
O=C1CC[C@H](OCc2ccccc2)CCN1[C@H](CSc1ccccc1)Cc1ccccc1	34	27	.	.
Cc1cccc(C)c1OCc1cc(C(=O)N2CCNC(=O)C2)no1	.	24	.	.
O=C(/C=C\c1ccco1)Oc1cccc2cccnc12	.	23.1	.	?
O=C(CSc1ncn(-c2ccccc2)n1)N1CCN(c2ccccc2)CC1	.	.	.	.
c1cn2cc(CSC3CCCCC3)nc2s1	95	42	.	.
CCOC(=O)c1c(C)[nH]c(C)c1S(=O)(=O)N(C)CC(=O)N1CCN(c2cccc(C)c2C)CC1	/	/	.	.
COc1ccc(-c2noc(CCC(=O)Nc3cc(OC)ccc3OC)n2)cc1	.	.	.	.
SMILES	Shiga toxin inh	CHX counter	FMDV inh	Sm TGR inh
c1csc(-c2nn3c(-c4ccncc4)nnc3s2)c1	.	.	/	.
CCOc1ccccc1C1N=C(N)Nc2nc3ccccc3n21 (configuration not stated)	/	/	.	.
O=C1C(Cl)=C(Nc2ccccc2O)C(=O)N1c1ccccc1	67	45	.	22µM
O=C(CNC(=O)c1ccccc1)OC(C(=O)c1ccccc1)c1ccccc1 (configuration not stated)	.	.	.	.
Oc1c(C(c2ccccc2F)N2CCN(Cc3ccccc3)CC2)sc2nc(-c3ccco3)nn12 (configuration not stated)	/	/	.	.
O=C(c1c[nH]c(C(=O)N2CCN(Cc3ccccc3)CC2)c1)C1CCCCC1	51	.	.	.
Cc1ccccc1Nc1nnc(SCC2CCCCO2)s1 (configuration not stated)	15	55	.	.
CC(C)Cc1nnc(NC(=O)Nc2ccccc2)s1	57.5	46.3	.	.
S=c1[nH]nc(-c2ccc(Cl)cc2)n1/N=C/C=C/c1ccco1	.	.	.	40µM
COc1ccc(-c2c(C#N)c(SCC(=O)Nc3ccccc3C)nc(C)c2C(=O)Nc2ccccc2)cc1OC	/	/	.	.
CCOc1ccccc1NC=C1C(=O)OC(C)(C)OC1=O	.	.	.	.
S=C(NCCc1ccccc1)NCCN1CCOCC1	.	6.9	.	.
N/C(=N\OC(=O)c1cccc2ccccc12)c1ccncc1	67	45	.	.
COc1ccc(-c2nsc3c(SCc4ccccc4)ncnc23)cc1	+	20	.	.
Cc1ccc(N(CC(=O)N2CCN(c3cc(C)ccc3C)CC2)S(=O)(=O)c2c(C)nn(C)c2C)cc1	/	/	.	.
COc1ccc(NC(=O)C2(S(=O)(=O)c3ccc(C)cc3)CC2)c(OC)c1	/	/	.	.
COc1cc(CN2CCCC(c3nc(-c4ccncc4)ncc3-c3ccccc3)C2)ccc1O (configuration not stated)	/	/	.	/
